Assay results: PubChem BioAssay (NCATS)
Results filed as inconclusive are left out. Calls of active or inactive are those of the source. Calls follow the shape of the dose curve; as a rule, active = well fitted inhibition curve with a large enough effect; inconclusive = small, poorly fitted or top-dose-only effect; inactive = no such curve, though single readings can be large or run the other way.

experiment: BET inhibitor-based combinations targeting novel dependencies in MECOM-rearranged (r) AML: OCI-AML3 cell line (AID 2202232); conditions: CellTiter-Glo luminescence, 48 h; Potency: OCI-AML3 viability; series mostly up to 46 µM; also: nearly all actives have a fitted effect of over 35% in size
How it was run: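 Here, 11-point titrations of each agent were applied to 500 seeded cells and incubated 48 hr; CellTiter-Glo signal, scaled against DMSO and empty wells, was integrated as AUC, then Z-scored within the individual line.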
Potency is read from the fitted curve at half-maximal effect.

SMILES | Potency
O=C1c2ccccc2-[n+]2ccc3c([nH]c4ccccc43)c21 | 1.86 µM (active)
Cc1cc([C@@H](C)Nc2ccccc2C(=O)O)c2nc(N3CCOCC3)cc(=O)n2c1 | 1.32 µM (active)
Cc1c(C(=O)NN2CCCCC2)nn(-c2ccc(Cl)cc2Cl)c1-c1ccc(Cl)cc1 | inactive
O=C(O)CCC1CCC(c2cc(F)ccc2F)(S(=O)(=O)c2ccc(Cl)cc2)CC1 (stereo not given) | inactive
CCOCC(O)COc1ccc(NC(=O)CC[S+](C)C)cc1 (stereo not given) | inactive
C[C@H](NC(=O)c1sccc1OCc1ccc(Cl)cc1)c1ccccc1 | inactive
Oc1cccc(-c2nc(N3CCOCC3)c3oc4ncccc4c3n2)c1 | 0.0661 µM (active)
CCOC(=O)[C@H](CCc1ccccc1)N[C@H]1CS[C@H](c2cccs2)CN(CC(=O)O)C1=O | 20.9 µM (active)
CC(C)C[C@@H](N)[C@H](O)C(=O)N[C@H](C(=O)N[C@H](C(=O)N[C@@H](CC(=O)O)C(=O)O)C(C)C)C(C)C | inactive
Nc1nc2[nH]cc(CCc3ccc(C(=O)N[C@@H](CCC(=O)O)C(=O)O)cc3)c2c(=O)[nH]1 | 0.662 µM (active)
CCC(=O)O[C@]1(C(=O)SCF)[C@H](C)C[C@H]2[C@@H]3C[C@H](F)C4=CC(=O)C=C[C@]4(C)[C@@]3(F)[C@@H](O)C[C@@]21C | inactive
C[C@H](NC(=O)[C@@H](O)c1cc(F)cc(F)c1)C(=O)N[C@@H]1C(=O)N(C)c2ccccc2-c2ccccc21 | inactive
C[C@@H]1C(=O)O[C@H]2CC34[C@H]5C[C@@H](C(C)(C)C)C36[C@H](OC(=O)[C@@H]6O)O[C@@]4(C(=O)O5)[C@]21O (stereo not given in full) | inactive
CO[C@@H]1[C@@H](OC(N)=O)[C@@H](O)[C@H](Oc2ccc3c(O)c(NC(=O)c4ccc(O)c(CC=C(C)C)c4)c(=O)oc3c2C)OC1(C)C | inactive
Cc1[nH]nc2ccc(-c3cncc(OC[C@@H](N)Cc4ccccc4)c3)cc12 | 1.18 µM (active)
NC1=N[C@H]2[C@H](CS[C@H]2CCCCC(=O)O)N1 | inactive
Cc1ccsc1C(=CCCN1CCC[C@@H](C(=O)O)C1)c1sccc1C | 0.468 µM (active)
Clc1ccc(C(Cn2ccnc2)OCc2ccc(Sc3ccccc3)cc2)c(Cl)c1 (stereo not given) | inactive
OC1CCC(Nc2ncc3nc(Nc4c(F)cc(F)cc4F)n([C@@H]4CCOC4)c3n2)CC1 (stereo not given in full) | 18.6 µM (active)
CCOC(=O)[C@@H](N)CCC(=O)N[C@@H](CSCc1ccccc1)C(=O)N[C@@H](C(=O)OCC)c1ccccc1 | 10.5 µM (active)

SMILES | Potency
CCOc1cc(N2CCC(O)CC2)ccc1Nc1ncc2c(n1)N(C)c1ccccc1C(=O)N2C | 3.32 µM (active)
CC(C)(C)c1cc(C(C)(C)C)c(NC(=O)c2c[nH]c3ccccc3c2=O)cc1O | 20.9 µM (active)
CO[C@@H](C(=O)N1Cc2[nH]nc(NC(=O)c3ccc(N4CCN(C)CC4)cc3)c2C1)c1ccccc1 | 1.86 µM (active)
Cc1c(C)c2c(c(C)c1O)CCC(C)(COc1ccc(CC3SC(=O)NC3=O)cc1)O2 (stereo not given) | inactive
C[C@H](NC(=O)Cc1cc(F)cc(F)c1)C(=O)N[C@H](C(=O)OC(C)(C)C)c1ccccc1 | inactive
NC(=O)N1CCC(CC(=O)N2CCC([C@H]3c4ncc(Br)cc4CCc4cc(Cl)cc(Br)c43)CC2)CC1 | 1.18 µM (active)
CSc1cccc(Nc2ncc3cc(-c4c(Cl)cccc4Cl)c(=O)n(C)c3n2)c1 | inactive
CC(Cc1ccc(O)c(O)c1)(NN)C(=O)O (stereo not given) | inactive
CC(C)C[C@H](NC(=O)CNC(=O)c1cc(Cl)ccc1Cl)B(O)O | 0.118 µM (active)
Oc1cc2c(cc1O)C1c3ccc(O)c(O)c3OCC1(O)C2 (stereo not given) | 23.5 µM (active)
COC(=O)Nc1ccc(-c2nc(N3CCOCC3)c3cnn(C4CCN(C(=O)OC)CC4)c3n2)cc1 | 4.17 µM (active)
C=C(C)[C@@H]1CC[C@]2(C)CC[C@]3(C)[C@H](CC[C@@H]4[C@@]5(C)CC[C@H](O)C(C)(C)[C@H]5CC[C@]43C)[C@@H]12 | inactive
Cc1ccc(S(=O)(=O)Nc2nc3ccccc3nc2Nc2ccc3nsnc3c2)cc1 | inactive
Cc1ccc2c(=O)c3cccc(CC(=O)O)c3oc2c1C | inactive
COc1c(C)cnc(Cn2cnc3c(Cl)nc(N)nc32)c1C | 0.372 µM (active)
CC1(CN2CCC(n3c(=O)[nH]c4ccccc43)CC2)OCc2ccccc2-n2cccc21 (stereo not given) | 16.6 µM (active)
C/C=C/C(=O)N(CC)c1ccccc1C | inactive
Oc1ccc(C2CCN(c3ccnc4ccccc34)CC2)cc1O | 13.2 µM (active)
COC(=O)C1=C(C)NC(C)=C(C(=O)OCCN2CCN(C(c3ccccc3)c3ccccc3)CC2)C1c1cccc([N+](=O)[O-])c1 (stereo not given) | 20.9 µM (active)
COc1ccc(-c2ccc3c(N4CCOCC4)nc(N4C[C@@H](C)O[C@@H](C)C4)nc3n2)cc1CO | 1.18 µM (active)
